Consider 109 compounds from ChEMBL document CHEMBL4513216, “Probing the Open Global Health Chemical Diversity Library for Multistage-Active Starting Points for Next-Generation Antimalarials” (ACS Infect Dis, 2020).

Screen size: about 69,000 compounds; about 8,600 (12%) showed an effect of 50% or more. This excerpt belongs to a sample that is enriched for strong results.

This test concerns Plasmodium berghei. In words: Screen against P. berghei liver stage (PbLuc), transformed with Luciferase, at 10uM. Format: functional, HepG2. To be noted: tested at 10 uM.
Consider `Cc1nn(C)c(N(C)C)c1CNCc1ccccc1Cn1ccnc1`, for which the INHIBITION is listed as 27.6%.

Turning to `O=C(NCCNc1ncccn1)N1CCCC1c1ccc(F)cc1` (centres undefined), the INHIBITION is recorded as 6.11%. The value for `CC(NCc1cccc2c1OCCO2)c1cc2c(cc1Br)OCCO2` (centres undefined) was 4.15%; that for `CCc1nc2ccccc2n1C(CC)C(=O)N(C)Cc1noc(C)n1` (centres undefined) was 31.1%; that for `Cn1cnnc1S(=O)(=O)C1CCN(S(=O)(=O)c2ccc(F)c(Cl)c2)CC1` was 81.9%.

With `Cc1cc(C)c2cc(CNC(C)C)c3nn(C)c(=O)n3c2c1`, the INHIBITION was found to be 64.9%.

With `Cn1ccnc1Sc1ccc(S(N)(=O)=O)cn1`, the INHIBITION came to 7.92%.

Consider `CN(Cc1csc(-c2ccccc2)n1)Cc1ncccc1C(=O)O`, for which the INHIBITION amounted to 25.5%.

Consider `CCn1nc(C)cc1NC(=O)CCn1nc(C)c(Br)c1C`, for which the INHIBITION came out at 31.7%.

For the compound `O=C(NC1CC1)[C@@H]1CCO[C@@H]2CCN(Cc3ccco3)C[C@H]21`, the INHIBITION came to 18.3%. As to `COc1ccc(CN2CCO[C@H]3CN(C(=O)C4CC4)CC[C@H]3C2=O)cc1`, the INHIBITION turned out to be -47%. As for `COc1nc2ccn(CCc3scnc3C)c(=O)c2cc1C#N`, the INHIBITION was found to be 45.7%.

For the compound `O=C(CC1CCCO1)N1CCCN(c2cccnn2)CC1` (centres undefined), the INHIBITION was 7.12%. The value for `CCOC(=O)CNC(=O)N1CCC(OC)c2ccccc2N(C)C(=O)C1` (centres undefined) was 29.8%. Consider `CN1CCCN(C(=O)NCc2cc(Br)cs2)CC1`, for which the INHIBITION is reported as -13.935%. Consider `O=C(c1ccco1)N1CCO[C@@H]2CN(c3ncc(F)cn3)CC[C@@H]2C1`, for which the INHIBITION is given as 42.6%. Take `Cc1noc([C@H]2CC[C@@H]3[C@@H](CCN3S(=O)(=O)C3CC3)O2)n1`: the INHIBITION amounted to -6.23%. For the compound `CC(C)[C@@H]1CN(C(=O)C2(c3ccccc3)CCN(C)CC2)C[C@H]1C(=O)O`, the INHIBITION is 64%. The value for `COC(=O)c1cccn1C1CCN(Cc2cccnc2)CC1` was 11.6%. `CNC(=O)CCc1cc(C)nc(C2CCN(c3ccccc3)CC2)c1`: the INHIBITION is 20.24%. In the case of `O=C1O[C@@H]2CN(c3ccncc3)C[C@@H]2N1CCCc1ccc(F)cc1`, the INHIBITION worked out at 75.2%. As for `COCC(=O)N1CCC[C@]2(C(=O)N(C)C)CN(c3ccccn3)C[C@@H]2C1`, the INHIBITION came to -4.56%. The value for `Cc1cc(C(=O)N2C[C@@H]3CC[C@H]2CN(Cc2ccccn2)C3)nc(N)n1` was 4.59%. Take `COCc1nn(C(C)C)c2c1CCN(Cc1cccs1)C2`: the INHIBITION stood at 23.5%. For `c1ccc(C2CCN(c3ncnc4c3CCNC4)CC2)cc1` the value was 83%; for `Cc1cc(Br)c(O)c(-c2nc(N3CCOCC3)sc2C)c1`, 33.7%; for `Cc1ccccc1CNC(=O)Cn1ncc2c1c(C)nn2C`, 21.7%. `O=C(NCCO)C1(Cc2ccccc2-c2ccncc2)CCOCC1`: the INHIBITION is reported as -17.7%. The value for `CSc1ccccc1CN1CCn2nc(CNC(=O)N(C)C)cc2C1` was 4.97%; that for `COc1ccc(CCc2nnc(NC(=O)C3CC34CCC4)s2)cc1OC` (centres undefined) was 4.32%. For `CN1CCC(Oc2ccc(-n3ccnc3-c3ccncc3)cc2)CC1` the value was 49.4%; for `CCN1CC2(CC1=O)CN(Cc1cnn(C)c1)CCN(C(C)=O)C2` (centres undefined), -2.53%; for `CC(C)CC(CC(C)C)NC(=O)c1ccn(C)c(=O)c1`, 1.51%. Turning to `O=C(Nc1ccc(Cl)cn1)c1cncc(C2CCNCC2)n1`, the INHIBITION worked out at -10.4%.

On to `Cc1nc(N[C@H]2COC[C@@H]2N2CCCC2)c2cnn(C)c2n1`, for which the INHIBITION is recorded as 32.7%.

`COc1ccc(N(C(=O)c2ccc(C)nc2)C(C)C)cc1F`: the INHIBITION is recorded as 38%. The value for `CN(CCOc1cccc(F)c1)Cc1nc2c(cnn2C)c(=O)[nH]1` was 55.2%. `CCc1ncc(C(=O)N2CCCCC2Cn2cccn2)s1` (centres undefined): the INHIBITION is 33.6%.

For `CCC(c1ccc(F)cc1)S(=O)(=O)CCO` (centres undefined), the INHIBITION came to 15.9%.

In the case of `O=C(NCCc1nnc2n1CCCCC2)N1CCC2(CCCC2)CC1`, the INHIBITION is recorded as -56.9%.

`O=C(Nc1ccccc1)N1CCC2(CC(=O)N(c3ccsc3)C2)C1` (centres undefined): the INHIBITION was -12.2%. `c1ccc(-c2noc(CNC3CCCN(c4cccnn4)C3)n2)nc1` (centres undefined): the INHIBITION was found to be 45.4%.

Regarding `Cn1cc(CN2CC[C@@H]3[C@@H]2CCN3Cc2ccc3c(c2)OCO3)cn1`, the INHIBITION was determined as 60.5%. The value for `COc1ccc(-c2csc3c2c(N)nc(=O)n3CCN(C)C)cc1` was 50.8%; that for `COCCNc1cc(-c2ccccc2C(N)=O)c2cc[nH]c2n1` was 60.3%. For `CN(Cc1ccno1)C(=O)c1cccc(CC2CCNCC2)c1` the value was 70.4%; for `O=C(NCCN1CCCCCC1=O)Nc1cccnc1-n1cccn1`, -15.4%; for `O=S(=O)(C1CC1)N1CC[C@H](OCC2CC2)[C@@H]1Cc1cccnc1`, -4.02%. Regarding `CCCc1n[nH]c(C2CN(Cc3nnc(C4CCC4)o3)CCO2)n1` (centres undefined), the INHIBITION was determined as -25.8%. For `O=C1CNc2ncnc(N3CCN(Cc4ccccc4F)CC3)c2N1` the value was 39.1%; for `Cc1cccc(COC[C@]23COC[C@H]2CN(C(=O)c2ccsc2)C3)n1`, -29.9%.

In the case of `Cc1cccc(C)c1OCCNC(=O)C(C)n1cncn1` (centres undefined), the INHIBITION is recorded as -42.3%. The value for `Cc1nccn1C1CCCN(C(=O)c2cccc(OCC(N)=O)c2)C1` (centres undefined) was -0.219%; that for `Cc1ccc(CN2CCCC3(CCC(=O)N3)CC2)s1` (centres undefined) was -19.6%. The value for `Cc1ncsc1C(=O)N1CCC(c2ccc3c(NC(C)C)n[nH]c3n2)C1` (centres undefined) was -3.94%; that for `O=C(c1nn[nH]c1Nc1cccc(Cl)c1)N1CCSCC1` was 8.38%; that for `CCN1CCc2cc(C(=O)N(C)C)c(NCC3CC3)nc2CC1` was 37.2%. For `Cc1ccc(C(=O)N2CCn3cc(CN4CCCCC4)nc3C2)o1`, the INHIBITION is 17.4%. The value for `Cn1cc(CCNCC2CNc3ccnn3C2)cn1` (centres undefined) was 71.4%; that for `COc1cc(N2CCC3(CCN(Cc4nccs4)CC3)C2)ncn1` was 91.9%. Take `O=C1COc2ccc(S(=O)(=O)NCCC3=CCCCC3)cc2N1`: the INHIBITION amounted to -13.6%. For `Cc1nccc(NCc2cncc3c2CCN(CC2CC2)C3)n1`, the INHIBITION is listed as 84.7%. Turning to `CCC(O)CN1CCN(C(=O)c2cnn(-c3ccccc3F)c2)CC1` (centres undefined), the INHIBITION is listed as -1.37%.

Consider `CCn1cnnc1CCNCc1c[nH]nc1-c1ccc(F)cc1`, for which the INHIBITION came out at -5.94%. For `Cc1cnc(NCc2csc(C(C)C)n2)nc1-c1cnn(C)c1`, the INHIBITION was determined as 58.5%.

As to `CC(C(=O)NCC(F)(F)F)N1CCC(N2CCN(C)C2=O)CC1` (centres undefined), the INHIBITION worked out at 35.9%. Consider `COCCN1CCCN(C(=O)c2scnc2C)CC1`, for which the INHIBITION was determined as -2.03%.

In the case of `CCOC(=O)C1CCCN(c2nccc(-n3nc(C)cc3C)n2)C1` (centres undefined), the INHIBITION is reported as 1.74%. The value for `COCc1cc(CNC(=O)c2cccc3c2OCC3)n[nH]1` was 14.6%; that for `Cc1ccc(CN2CCc3c(C(=O)N(C)C)nn(C)c3C2)s1` was 8.47%; that for `O=C(c1ccc2cc[nH]c2c1)N1CCCN(Cc2cscn2)CC1` was 13.6%. Take `Cc1cc(N2CCc3c(ncn3C)C2)n2nc(C(F)(F)F)nc2n1`: the INHIBITION is given as 20%. Take `O=C(c1ccc2[nH]cnc2c1)N1CCC(Oc2cccnc2)CC1`: the INHIBITION is 47.2%. `Cc1ccc(Cl)cc1-n1nnnc1C1(N2CCCC2)CCCC1`: the INHIBITION is given as 33%. As for `CS(=O)(=O)NCc1cncc2c1CCN(CC1CCOC1)C2` (centres undefined), the INHIBITION was determined as 53.4%. For `COc1ccccc1CN1C[C@@H](F)[C@@H](OCc2nc3cnccc3[nH]2)C1` the value was -25.2%; for `CCCN(CCOC)c1nc(C)nc2sccc12`, 53.9%. For `CC1CCC(C(=O)N2CCC(n3cc(C4(O)CCCC4)nn3)CC2)CC1` (centres undefined) the value was 47.4%; for `c1cc2c(cc1CN1CCCC3(CCOC3)C1)OCO2` (centres undefined), 25.4%; for `COC(=O)c1ccc(Cn2cccc(C(F)(F)F)c2=O)c(OC)c1`, 33.1%. The value for `CC(=O)N1C[C@H]2CCCN(Cc3ccc(C)o3)[C@H]2C1` was -3.58%; that for `O[C@]1(c2ccccn2)CC[C@@H]2CN(Cc3cccc4ncccc34)C[C@@H]21` was 27.9%; that for `CC(C)N1CCCC1c1cc(C(F)(F)F)[nH]n1` (centres undefined) was -7.7%.

On to `CC(C)(C)n1ncc2c1CCCC2NCc1cccc2c1OCO2` (centres undefined), for which the INHIBITION is on record as 20.2%. For `CNc1nc(CNC(=O)Nc2cccc(Cl)c2OC)cs1`, the INHIBITION stood at 3.263%.

As for `O=C(Cc1c[nH]c(=O)[nH]c1=O)N1CCCCC1CCc1ccccc1` (centres undefined), the INHIBITION amounted to -28%.

Consider `O=C1CCC(=O)N1c1nn(Cc2cccc(F)c2)cc1Cl`, for which the INHIBITION is 14.5%. For `Cc1cc(C[C@@H]2COC[C@H]2NCc2ccc(C)c(C)c2)on1` the value was 1.5%; for `CN(C)C(=O)N1CCC2(CC(=O)N(c3cccc(C#N)c3)C2)C1` (centres undefined), 7.65%; for `O=C(CN1CCCCC1)Nc1cc(C(F)(F)F)ccc1-n1cccc1`, 9%. As to `CN(C)S(=O)(=O)N1C[C@H]2CC[C@@H](C1)N(Cc1ccc3nsnc3c1)C2`, the INHIBITION was 45.1%. For `CC1(C)CC(CN2CCC3(CCC(=O)N(C4CCC4)C3)CC2)CCO1` (centres undefined), the INHIBITION was 6.27%. For `COc1ccc(-c2nc(C#N)c(N(C)C)o2)cc1OC` the value was -34.9%; for `Cc1nc(-c2cnn(C)c2)nc2c1CN(C(=O)c1cccn1C)CC2`, -6.46%.

For the compound `CC[C@@H](C)[C@@H](N)C(=O)Nc1cccc(-c2cnc(N(C)C)nc2)c1`, the INHIBITION was 76.8%. For `O=C(c1ccc(C2CCCN2C(=O)c2ccc[nH]2)s1)N1CCSCC1` (centres undefined) the value was -32.2%. For `CN1C(=O)CCCC12CCCN(C(=O)c1ccc3c(c1)OCO3)C2` (centres undefined), the INHIBITION was -36.8%. Take `CC(NC(=O)NCCCO)c1ccc2c(c1)OCCO2` (centres undefined): the INHIBITION is reported as 52.1%. The value for `O=C(NCC1Cn2nnc(-c3ccsc3)c2CO1)N1CCCC1` (centres undefined) was 2.26%; that for `Cc1cnn(CC2CCCN2CC(=O)NC2CCN(C3CC3)CC2)c1` (centres undefined) was -42.3%. For `O=C1CCC2(CCCN(Cc3nnc(C4CC4)o3)C2)CN1CCO` (centres undefined) the value was 34.4%.

As for `O=S1(=O)CCC(S(=O)(=O)c2cccc(S(=O)(=O)N3CCOCC3)c2)C1` (centres undefined), the INHIBITION amounted to 58.9%. For `Cn1ncc2c(N[C@H]3CCCC[C@@H]3O)nc(C(C)(C)C)nc21` the value was 50.1%.

For the compound `CC(O)CN1CCN(C(=O)c2cnn(-c3ccc(Cl)cc3)c2)CC1` (centres undefined), the INHIBITION worked out at 16.6%. The value for `CN1CCN(Cc2ccc(Cl)cc2)CC1C(=O)O` (centres undefined) was 17%; that for `CCN(Cc1ccccc1)C(=O)c1cc(C2CCCN2C)ccn1` (centres undefined) was -31%; that for `Cc1cccc(N2CCC(N3CCCC4(CNC(=O)O4)C3)CC2)c1C` (centres undefined) was 63.4%.

With `NCCSc1nccc(-c2cnc(C3CC3)nc2-c2ccco2)n1`, the INHIBITION was 75.3%. The value for `CCc1cnc(COc2ccc(OC3CCCCNC3=O)cc2)o1` (centres undefined) was 78.4%.
